A selection: hits, their analogues and other compounds. The true share with any hit is near 19%.
TDP1 cell CPT: DT40-hTDP1 cell growth loss with CPT; chicken DT40 Tdp1-/-;hTDP1 cells + 20 nM CPT, ATP luminescence, 48 h; Potency, µM (titrated, usually from 46.2 µM), usual class: inhibitors; 12% of 420,000 active; further: nearly all actives have a fitted effect of over 55% in size
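Chicken DT40 Tdp1-/- cells complemented with human TDP1, 400 cells/well, exposed to compounds plus 20 nM camptothecin for at least 48 h at 37 C; viability read as ATP content by CellTiter-Glo luminescence.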
TGFb SMAD3 inh: inhibitors of TGF-b signaling; 1.2% of 410,000 active; Potency, µM (highest dose often 46.1 µM), actives largely listed as inhibitors; HepG2 CAGA-GFP TGF-b/SMAD3 reporter, GFP fluorescence, 18 h; TGF-beta stimulated, 500 pg/mL final; further: nearly all actives have a fitted effect of over 65% in size
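Smad-responsive CAGA-GFP expression was quantified in HEPG2 cells exposed to compounds and 500 pg/mL final TGF-beta for 18 h at 37 degrees C; unstimulated wells defined full inhibition.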
IL-1B inflam inh: inflammasome signaling inhibition, IL-1 beta readout; activity change, % at 57.5 µM; 4.7% of 360,000 active; THP-1 LPS/ATP IL-1B secretion, AlphaLISA, 16 h; hits give low values; in the data active means activity change below about -50%; inconclusive means mostly about -30% to -49%
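Secreted IL-1B measured by AlphaLISA bead assay after 16 h compound exposure of THP-1 cells; compounds (final up to 57.5 uM) added 1 h before LPS (250 ng/mL) and ATP (1.25 mM) stimulation; lower signal means less secretion.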
S-ASM inh: blocks human secretory acid sphingomyelinase; P17405; placental ASM, HMU-PC fluorogenic substrate, 60 min; Potency, µM (series often up to 57.5 µM), most hits filed as inhibitors; 0.006% of 340,000 active; AID 504937
Target sequence (P17405 47-631 limits assumed): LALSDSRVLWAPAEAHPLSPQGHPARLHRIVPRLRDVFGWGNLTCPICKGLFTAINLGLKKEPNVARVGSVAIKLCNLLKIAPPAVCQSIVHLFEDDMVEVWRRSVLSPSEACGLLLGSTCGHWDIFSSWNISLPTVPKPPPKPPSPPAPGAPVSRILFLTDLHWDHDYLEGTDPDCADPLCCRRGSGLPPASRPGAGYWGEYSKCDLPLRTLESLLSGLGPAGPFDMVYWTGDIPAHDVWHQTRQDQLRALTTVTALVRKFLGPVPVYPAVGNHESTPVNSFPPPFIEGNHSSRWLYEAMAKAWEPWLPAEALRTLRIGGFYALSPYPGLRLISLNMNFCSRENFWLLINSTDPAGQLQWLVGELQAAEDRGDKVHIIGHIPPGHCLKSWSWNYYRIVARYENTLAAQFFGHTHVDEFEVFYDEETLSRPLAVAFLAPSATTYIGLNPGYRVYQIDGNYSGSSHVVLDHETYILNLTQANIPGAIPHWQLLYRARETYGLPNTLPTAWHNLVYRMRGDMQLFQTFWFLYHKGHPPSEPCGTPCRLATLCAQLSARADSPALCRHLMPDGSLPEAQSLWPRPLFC
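Steps: dispense placental human ASM, pin compound, wait 10 min at room temperature, add HMU-PC0 substrate at 9 uM final, incubate 60 min at 37 °C, add stop solution raising pH to 10, read fluorescence.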
HepG2 tox: counter-screen for TGF-b inhibitors: cytotoxicity in HepG2 cells. HepG2 CAGA-GFP viability, ATP luminescence, 18 h. Potency, µM (top dose mostly 46.1 µM), usual class: cytotoxic. 0.76% of 410,000 active. AID 588856
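CellTiter-Glo luminescence gave cytotoxicity after 18 hours at 37 degrees C. The cells were HepG2 CAGA-GFP in 1% FBS DMEM, stimulated with 500 pg/mL TGF-beta after compound addition. %Activity was normalised to no-cell wells (complete cell-killing) and DMSO (no toxicity), and curves were fitted and classified.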
TDP1 cell noCPT: qHTS for Inhibitors of human tyrosyl-DNA phosphodiesterase 1 (TDP1): qHTS in cells in absence of CPT; Potency, µM (highest dose often 46.2 µM), most hits filed as inhibitors; DT40 Tdp1-/- hTDP1 cells, no CPT, ATP luminescence, 48 h; 15% of 420,000 active; further: nearly all actives have a fitted effect of over 55% in size
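Luminescent ATP content (CellTiter-Glo) served as the growth readout. Knockout chicken DT40 cells expressing human TDP1 were exposed to compounds without camptothecin for a minimum 48 hr at 37 °C.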
Hits are given with their value. Unless noted, the call rests on the fitted dose curve; in most records, active means well fitted curve in the direction sought with a large enough effect; inconclusive means small, poorly fitted or top-dose-only effect, or another doubt; inactive means no such curve, though single readings can be large; an effect the other way counts as inactive or inconclusive.

For COc1cc(/C=N/Nc2nc3ccccc3o2)cc(OC)c1O the results were TDP1 cell CPT inconclusive, TGFb SMAD3 inh inactive, IL-1B inflam inh inactive, S-ASM inh inactive, HepG2 tox inactive and TDP1 cell noCPT inactive.
Screening O=c1cc(NCCc2ccccc2)c2ccccc2o1 returned TDP1 cell CPT 10µM, TGFb SMAD3 inh inactive, IL-1B inflam inh -59, S-ASM inh inactive, HepG2 tox inactive and TDP1 cell noCPT 8.2µM.
Screening CCOC(=O)N1CCC(NCCNC(=O)c2cccs2)CC1 returned TDP1 cell CPT inactive, TGFb SMAD3 inh inactive, IL-1B inflam inh inactive, S-ASM inh inactive, HepG2 tox inactive and TDP1 cell noCPT inactive.
For CCOc1ccc(NC(=O)NCc2ccc3c(c2)OCO3)cc1 the results were TDP1 cell CPT inactive, TGFb SMAD3 inh inactive, IL-1B inflam inh inactive, S-ASM inh inactive, HepG2 tox inactive and TDP1 cell noCPT inactive.
For O=C(NCC1OCCc2ccccc21)c1ccc(NC(=O)c2cccc(Br)c2)cc1 (stereo not given) the results were TDP1 cell CPT 7.3µM, TGFb SMAD3 inh inactive, IL-1B inflam inh inactive, S-ASM inh inactive, HepG2 tox inactive and TDP1 cell noCPT 7.3µM.
Screening Cc1ccc(O)c(C(=O)c2cnn(-c3ccccc3)c2)c1 returned TDP1 cell CPT 7.3µM, TGFb SMAD3 inh inactive, IL-1B inflam inh inactive, S-ASM inh inactive, HepG2 tox inactive and TDP1 cell noCPT 12µM.
For CCOc1ccc(CCNC(=O)c2sc3ncccc3c2-n2cccc2)cc1OCC the results were TDP1 cell CPT 26µM, TGFb SMAD3 inh inactive, HepG2 tox inactive and TDP1 cell noCPT inconclusive.
CCCCCn1c(=O)[nH]c2cc(C(=O)N3CCN(c4cc(Cl)ccc4C)CC3)ccc2c1=O was read as TDP1 cell CPT inconclusive, TGFb SMAD3 inh inactive, HepG2 tox inactive and TDP1 cell noCPT inconclusive.
For CC(C)CCn1c(=O)c2ccccc2n2c(CCC(=O)NC3CCN(Cc4ccccc4)CC3)nnc12 the results were TDP1 cell CPT inconclusive, TGFb SMAD3 inh inactive, IL-1B inflam inh inactive, S-ASM inh inactive, HepG2 tox inactive and TDP1 cell noCPT inconclusive.
`N#Cc1ccccc1CSc1nnc(-c2ccccc2)o1` gave TGFb SMAD3 inh inactive and HepG2 tox inactive.
`CCCc1ccc(OCC(=O)Nc2scc(-c3cccs3)c2C(=O)OC)cc1` gave TDP1 cell CPT inconclusive, TGFb SMAD3 inh inconclusive, HepG2 tox inactive and TDP1 cell noCPT inconclusive.
For COc1ccc(NC(=O)C2CCCN(c3c4c(nc5ncnn35)CCC4)C2)cc1 (stereo not given) the results were TDP1 cell CPT 15µM, TGFb SMAD3 inh inactive, IL-1B inflam inh inactive, S-ASM inh inactive, HepG2 tox inactive and TDP1 cell noCPT 23µM.
Screening CCN1C/C(=C\c2cc(OC)c(OC)c(OC)c2)C2=NN(c3ccccc3)C(c3cc(OC)c(OC)c(OC)c3)C2C1 (stereo not given) returned TDP1 cell CPT 6.5µM, TGFb SMAD3 inh inactive, IL-1B inflam inh inactive, S-ASM inh inactive, HepG2 tox inactive and TDP1 cell noCPT 5.8µM.
CCOc1cc(N2CCOCC2)c(OCC)cc1NC(=O)COC(=O)c1ccc(Cl)cc1N was read as TDP1 cell CPT 5.8µM, TGFb SMAD3 inh inactive, IL-1B inflam inh inactive, S-ASM inh inactive, HepG2 tox inactive and TDP1 cell noCPT inconclusive.
For SCc1nc2ccccc2[nH]1 the results were TDP1 cell CPT inconclusive, TGFb SMAD3 inh inactive, HepG2 tox inactive and TDP1 cell noCPT 10µM.
Screening O=C(C[C@H]1C/C=C\CC[C@@H](Cc2ccc(F)cc2)C(=O)OC[C@H]2CCCN2C1=O)N[C@H](CO)Cc1ccccc1 returned TDP1 cell CPT inconclusive, TGFb SMAD3 inh inactive, IL-1B inflam inh inactive, S-ASM inh inactive, HepG2 tox inactive and TDP1 cell noCPT 20.6µM.
`Nc1ncnc2c1ncn2[C@@H]1O[C@H](CNS(=O)(=O)CCCCl)[C@@H](O)[C@H]1O` gave TDP1 cell CPT inactive, TGFb SMAD3 inh inactive, IL-1B inflam inh inactive, S-ASM inh inactive, HepG2 tox inactive and TDP1 cell noCPT inactive.
`CCN1CCN(c2ccc(S(=O)(=O)N3CCCCC3)cc2N)CC1` gave TDP1 cell CPT inactive, TGFb SMAD3 inh inactive, IL-1B inflam inh inactive, S-ASM inh inactive, HepG2 tox inactive and TDP1 cell noCPT inactive.
For CN1CCN(CCC(=O)N2c3ccccc3Sc3ccc(Cl)cc32)CC1 the results were TDP1 cell CPT inconclusive, TGFb SMAD3 inh inactive, IL-1B inflam inh inactive, S-ASM inh inactive, HepG2 tox inactive and TDP1 cell noCPT inconclusive.
Cc1ccc2cc(C(c3nnnn3C3CCCC3)N(Cc3ccco3)Cc3cccs3)c(=O)[nH]c2c1 (stereo not given) was read as TDP1 cell CPT 23.1µM, TGFb SMAD3 inh inactive, IL-1B inflam inh inactive, S-ASM inh inactive, HepG2 tox inactive and TDP1 cell noCPT inconclusive.
`COc1ccc(CNC(=O)c2cc(=O)c3cc(C)c(C)cc3o2)cc1` gave TDP1 cell CPT inactive, TGFb SMAD3 inh inactive, IL-1B inflam inh inactive, S-ASM inh inactive, HepG2 tox inactive and TDP1 cell noCPT inactive.
`COc1ccc(N(CC(=O)Nc2cc(Cl)ccc2OC)C2=NC3CS(=O)(=O)CC3S2)cc1` (stereo not given) gave TDP1 cell CPT inactive, TGFb SMAD3 inh inactive, IL-1B inflam inh inactive, S-ASM inh inactive, HepG2 tox inactive and TDP1 cell noCPT inactive.
COc1ccccc1NC(=S)NNC(=S)Nc1ccc(OC(F)F)cc1 was read as TDP1 cell CPT inconclusive, TGFb SMAD3 inh inactive, IL-1B inflam inh -85.5, S-ASM inh inactive, HepG2 tox inactive and TDP1 cell noCPT 20.6µM.
Cc1ccsc1C(=O)NNC(=O)c1cccc(S(=O)(=O)N2CCCC2)c1 was read as TDP1 cell CPT inconclusive, TGFb SMAD3 inh inactive, IL-1B inflam inh inactive, S-ASM inh inactive, HepG2 tox inactive and TDP1 cell noCPT inconclusive.
For Cc1ccc(C)c(CN2C(=O)CSc3ccc(C(=O)NCCc4ccc(Cl)cc4)cc32)c1 the results were TDP1 cell CPT 8.2µM, TGFb SMAD3 inh inactive, HepG2 tox inactive and TDP1 cell noCPT inconclusive.
For CCc1nc(C)c(C(=O)N2CCCC(C(=O)Nc3cccc(-c4cccc(C)c4)c3)C2)o1 (stereo not given) the results were TDP1 cell CPT 13µM, TGFb SMAD3 inh inactive, IL-1B inflam inh -81.7, S-ASM inh inactive, HepG2 tox inactive and TDP1 cell noCPT 10.3µM.
C/C(=N\O)c1ccc2[nH]ccc2c1 was read as TDP1 cell CPT inactive, TGFb SMAD3 inh inactive, IL-1B inflam inh inactive, S-ASM inh inactive, HepG2 tox inactive and TDP1 cell noCPT inactive.
For CCc1ccc(-c2nc(CN3CCC(C(=O)NCCc4ccc(OC)c(OC)c4)CC3)c(C)o2)cc1 the results were TDP1 cell CPT 16.4µM, TGFb SMAD3 inh inactive, IL-1B inflam inh -54.2, S-ASM inh inactive, HepG2 tox inactive and TDP1 cell noCPT inconclusive.
